Some test systems named below: SR leukemia; RPMI-8226 leukemia; OVCAR-8 ovarian; OVCAR-5 ovarian; OVCAR-4 ovarian; SK-OV-3 ovarian; IGROV1 ovarian; OVCAR-3 ovarian; HS 578T breast; NCI/ADR-RES ovarian; T-47D breast; BT-549 breast; MDA-MB-435 melanoma; SW-620 colon; MCF7 breast; HCT-116 colon; HCC-2998 colon; KM12 colon.
Common to all, as to experiment: NCI-60 one-dose screen, 48 h (100 = growth as untreated, 0 = no growth, -100 = all killed)
What all share (conditions): 10 µM unless noted

This is part of a sample that, as a whole, favours compounds with a hit. Of some 83,000 tested, about 20% had one in any assay.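 Cell lines were cultured in 96-well plates, exposed to a single compound concentration, and assessed for percent growth 48 hours later.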 A number with no mark means an inactive call. The source made the active and inactive calls. Rule for the calls: active = growth percent below 10; inactive = the rest.

Turning to `CCCOC(=O)N[C@H]1CCc2cc(OC)c(OC)c(OC)c2-c2ccc(SC)c(=O)cc21`, the growth was 4.77% (active) in the assay on SR leukemia; 5.39% (active) with RPMI-8226 leukemia; 23.6% with OVCAR-8 ovarian; 33.9% in the assay with OVCAR-5 ovarian; 40.5% in the assay on OVCAR-4 ovarian; 42.7% in the assay with SK-OV-3 ovarian. The growth is 17.5% with IGROV1 ovarian; -42.1% (active) with OVCAR-3 ovarian; 5.68% (active) in the assay on HS 578T breast; 5.94% (active) with NCI/ADR-RES ovarian; 39.3% with T-47D breast; 10.2% in the assay with BT-549 breast. Further, the growth was -40.4% (active) with MDA-MB-435 melanoma; 18.4% in the assay on SW-620 colon; 15.6% in the assay with MCF7 breast; 7.65% (active) in the assay with HCT-116 colon; 23% with HCC-2998 colon; -11.3% (active) with KM12 colon.

`O=C1Nc2cc(-c3ccc(NC(=O)c4ccccc4)cc3)ccc2/C1=C/c1ccc[nH]1`: the growth with SR leukemia is 29.7%; in the assay on RPMI-8226 leukemia it was 101%; in the assay with OVCAR-8 ovarian, 101%; in the assay on OVCAR-5 ovarian, 110%; with OVCAR-4 ovarian it was 70%; in the assay with SK-OV-3 ovarian, 110%. Further, the growth with IGROV1 ovarian was 95.3%; in the assay on OVCAR-3 ovarian it was 93.9%; with HS 578T breast, 115%; in the assay with NCI/ADR-RES ovarian it was 90.1%; with T-47D breast, 35.7%; in the assay on BT-549 breast, 89.1%. In addition, the growth was 99.5% with MDA-MB-435 melanoma; 105% with SW-620 colon; 8.35% (active) in the assay on MCF7 breast; 99.1% with HCT-116 colon; 99.8% in the assay on HCC-2998 colon; 68.7% in the assay on KM12 colon.

Turning to `COc1cc2oc(-c3cccc(C(=O)Nc4ccc5c(c4)OCO5)c3)cc(=O)c2c(O)c1OC`, the growth in the assay on SR leukemia was 75.9%; in the assay on RPMI-8226 leukemia, 79.8%; in the assay with OVCAR-8 ovarian, 30.6%; in the assay on OVCAR-5 ovarian it was 88.9%; in the assay on OVCAR-4 ovarian it was 0.0679% (active); in the assay on SK-OV-3 ovarian it was 91.4%. The growth in the assay on IGROV1 ovarian is 81.6%; in the assay on OVCAR-3 ovarian it was 89.5%; in the assay with HS 578T breast, 72.7%; in the assay on NCI/ADR-RES ovarian, 70.6%; in the assay with T-47D breast, 69.5%; with BT-549 breast, 84%. Moreover, the growth is 79.1% with MDA-MB-435 melanoma; 84.5% in the assay with SW-620 colon; 91.6% in the assay with MCF7 breast; 57% in the assay with HCT-116 colon; 105% with HCC-2998 colon; 70.6% in the assay on KM12 colon.

In the case of `O=C(NNc1nc2c(F)cccc2n2cccc12)c1cnccn1`, the growth with SR leukemia was 7.37% (active); with RPMI-8226 leukemia, 10.6%; in the assay with OVCAR-8 ovarian, 21.1%; with OVCAR-5 ovarian, 39%; in the assay with OVCAR-4 ovarian, 28.1%; in the assay on SK-OV-3 ovarian, 28.4%. The growth is 21.1% with IGROV1 ovarian; 23.2% in the assay on OVCAR-3 ovarian; 77.3% in the assay on HS 578T breast; 3.12% (active) with NCI/ADR-RES ovarian; 22.8% in the assay with T-47D breast; 38% in the assay with BT-549 breast. Further, the growth in the assay on MDA-MB-435 melanoma was 32%; in the assay on SW-620 colon it was 29%; with MCF7 breast, 10.5%; in the assay on HCT-116 colon it was 12.4%; in the assay on HCC-2998 colon, 52.9%; with KM12 colon, 23.2%.

Regarding `O=S(=O)(NCCNc1nccc(-c2c(-c3cccc(O)c3)nc3occn23)n1)c1ccc(Cl)cc1`, the growth with SR leukemia was 106%; in the assay on RPMI-8226 leukemia, 105%; with OVCAR-8 ovarian, 105%; in the assay with OVCAR-5 ovarian, 143%; in the assay on OVCAR-4 ovarian, 126%; with SK-OV-3 ovarian it was 99.8%. For the same compound, the growth with IGROV1 ovarian is 95%; in the assay with OVCAR-3 ovarian it was 113%; in the assay with HS 578T breast, 108%; in the assay with NCI/ADR-RES ovarian it was 109%; with T-47D breast, 91.7%; in the assay on BT-549 breast it was 116%. Further, the growth is 45.4% with MDA-MB-435 melanoma; 125% in the assay with SW-620 colon; 82% in the assay on MCF7 breast; 87.6% in the assay with HCT-116 colon; 135% in the assay with HCC-2998 colon; 91.3% in the assay on KM12 colon.

With `O=C(c1nnc(Nc2ccccc2Br)o1)c1c[nH]c2ccccc12`, the growth in the assay with SR leukemia is 103%; in the assay on RPMI-8226 leukemia it was 93.6%; with OVCAR-8 ovarian, 94.9%; with OVCAR-5 ovarian, 99.6%; with OVCAR-4 ovarian it was 106%; in the assay on SK-OV-3 ovarian it was 83%. In addition, the growth was 72.6% in the assay on IGROV1 ovarian; 97.2% in the assay on OVCAR-3 ovarian; 104% in the assay with HS 578T breast; 102% with NCI/ADR-RES ovarian; 79.6% in the assay with T-47D breast; 103% with BT-549 breast. Besides, the growth was 101% with MDA-MB-435 melanoma; 98.7% in the assay with SW-620 colon; 77.2% with MCF7 breast; 88.4% with HCT-116 colon; 88.6% in the assay on HCC-2998 colon; 81.7% in the assay with KM12 colon.

Take `Cn1ccnc1C(=O)/C=C/c1ccc(CC(=O)Nc2ccc(Cl)cc2)cc1`: the growth was 6.73% (active) with SR leukemia; -7.76% (active) with RPMI-8226 leukemia; -27.7% (active) with OVCAR-8 ovarian; 22.9% with OVCAR-5 ovarian; 36.9% in the assay on OVCAR-4 ovarian; 58.7% in the assay on SK-OV-3 ovarian. For the same compound, the growth in the assay on IGROV1 ovarian was 13%; with OVCAR-3 ovarian it was 4.49% (active); with HS 578T breast, 8.18% (active); with NCI/ADR-RES ovarian it was 10.8%; with T-47D breast, 2.07% (active); in the assay with BT-549 breast, 17.6%. The growth in the assay on MDA-MB-435 melanoma was 17.6%; with SW-620 colon, 7.1% (active); in the assay on MCF7 breast it was 25.5%; with HCT-116 colon it was 7.88% (active); in the assay on HCC-2998 colon, 30.3%; in the assay on KM12 colon, 9.56% (active).

On to `NC1=NN=C(N)C1=Cc1cc2ccccc2n2nnnc12`, for which the growth with SR leukemia is 94.4%; in the assay with RPMI-8226 leukemia it was 105%; in the assay on OVCAR-8 ovarian, 98.1%; with OVCAR-5 ovarian, 108%; in the assay with OVCAR-4 ovarian, 105%; in the assay with SK-OV-3 ovarian, 91.7%. In addition, the growth with IGROV1 ovarian was 103%; with OVCAR-3 ovarian, 105%; in the assay on HS 578T breast it was 94.7%; in the assay with NCI/ADR-RES ovarian, 105%; with T-47D breast, 88.4%; with BT-549 breast, 94.7%. The growth in the assay with MDA-MB-435 melanoma was 108%; in the assay on SW-620 colon it was 98.2%; in the assay on MCF7 breast, 89.9%; in the assay with HCT-116 colon, 104%; in the assay on HCC-2998 colon, 108%; with KM12 colon it was 105%.

The values above are taken from PubChem BioAssay (NCI).
